The campaign covered roughly 340,000 compounds. About 2,800 (0.82%) were called active.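 Rule for the calls: active = B-score under library mean minus 4 SD, starting fluorescence ratio at most library mean plus 5 SD; inactive = the rest.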 The list comes from a sample in which actives are over-represented; it also holds similar structures and randomly drawn compounds.

Sequence of Potassium channel subfamily K member 3 (Homo sapiens) (O14649 whole entry, looked up): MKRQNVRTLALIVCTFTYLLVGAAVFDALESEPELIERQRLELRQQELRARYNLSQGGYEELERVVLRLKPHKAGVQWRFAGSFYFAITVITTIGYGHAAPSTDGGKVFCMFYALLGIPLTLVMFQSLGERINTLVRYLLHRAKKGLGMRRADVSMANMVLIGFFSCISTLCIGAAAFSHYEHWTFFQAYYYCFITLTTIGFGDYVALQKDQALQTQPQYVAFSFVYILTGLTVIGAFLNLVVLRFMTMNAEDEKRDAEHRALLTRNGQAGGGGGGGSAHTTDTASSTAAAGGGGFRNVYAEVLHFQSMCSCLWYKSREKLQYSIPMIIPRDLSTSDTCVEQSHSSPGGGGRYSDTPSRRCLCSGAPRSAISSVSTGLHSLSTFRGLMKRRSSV

The assay concerns the target Potassium channel subfamily K member 3 (Homo sapiens) (UniProt O14649). In words: blockers of TASK1 two-pore potassium channel – CHO cells, FluxOR thallium flux, B-score, primary screen (AID 602410).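 For B-score: more negative B-score means stronger inhibition of thallium flux through KCNK3.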 Particulars: CHO-KCNK3 thallium flux, FluxOR fluorescence, at 10 µM; hits give low values.
Turning to `CCOC(=O)CNC(=O)CSc1ccc2nnc(-c3cccnc3)n2n1`, the B-score entry is “inactive”.

Regarding `c1ccc(-c2cc(N3CCCCC3)c3ccccc3n2)cc1`, the B-score result was “inactive”.

For `COc1ccc2c(c1)c(=Cc1ccc(N(C)C)cc1)c1cc(-c3ccccc3)[n+](C)n12`, the B-score was -15.6 (active).

In the case of `COc1ccc(NC(=O)c2cc3nc(-c4ccccc4)cc(C)n3n2)cc1OC`, the B-score entry was “inactive”.

With `CCc1ccc2nc3sc(C(=O)Nc4nnc(CC)s4)c(N)c3cc2c1`, the B-score was -9.98 (active).

Regarding `Cc1ccc(S(=O)(=O)N2CCN(CC(=O)N/N=C/c3ccc(Br)s3)CC2)cc1`, the B-score entry is “inactive”.

For `CCCCCCC(O)(CCN1CCCCC1)c1ccccc1` (stereo not drawn), the B-score result was “inactive”.

In the case of `COc1ccc(Nc2ncnc3sc(C)cc23)cc1`, the B-score entry was “inactive”.

Consider `O=C(Nn1c(SCc2ccc([N+](=O)[O-])cc2)nc2ccccc2c1=O)c1ccc(F)cc1`, for which the B-score was -9.24 (active).

For `COC(=O)C(C)Sc1ccc2nnc(-c3cccc(F)c3)n2n1` (stereo not drawn), the B-score result is “inactive”.

As to `COc1cc(C(=S)N2CCOCC2)cc(OC)c1OC(=O)c1cc([N+](=O)[O-])cc([N+](=O)[O-])c1`, the B-score entry was “inactive”.

As to `COc1ccc(Cc2nnc(N/N=C/c3ccccc3O)[nH]c2=O)cc1OC`, the B-score entry is “inactive”.

As to `Cc1nc2ccccc2c(=O)n1NC(=O)c1ccc(Cl)c([N+](=O)[O-])c1`, the B-score entry is “inactive”.

On to `CC(C)CCNC(=O)CN(C(=O)Cn1nnc(-c2ccc(F)cc2)n1)C1CCCC1`, for which the B-score result was “inactive”.

As for `COc1ccc(N2CCN(C(=O)CNC(=O)c3ccc(Br)o3)CC2)cc1`, the B-score result was “inactive”.

In the case of `CC(C)(C)Nc1nc(-c2ccccn2)nc2ccccc12`, the B-score entry is “inactive”.

Take `CN1CCc2ccccc2C1Cc1ccccc1NC(=O)c1sc2ccccc2c1Cl` (stereo not drawn): the B-score is -9.31 (active).

As to `O=C(Nc1ccncc1)Nc1ccc(F)cc1`, the B-score entry was “inactive”.

Consider `CN(C)CCN(C(=O)C1=COCCO1)c1nc2ccc(Cl)cc2s1`, for which the B-score entry is “inactive”.

Turning to `O=C(COc1ccccc1F)Nc1nc(-c2ccccn2)cs1`, the B-score result was “inactive”.

On to `Cc1occc(=O)c1OCc1ccc(F)cc1`, for which the B-score result is “inactive”.

As for `Cc1cc(C)c(S(=O)(=O)c2ccccc2)c(OC(=O)c2c(F)cccc2Cl)n1`, the B-score is -14.3 (active).

In the case of `O=Cc1c(Cl)cccc1Cl`, the B-score result is “inactive”.

As to `CCCCn1c(N)c(N(CCOC)C(=O)c2cccc(S(=O)(=O)N3CCCCC3)c2)c(=O)[nH]c1=O`, the B-score result was “inactive”.

Consider `COc1ccc(-c2nc(CN3CCN(c4ncccn4)CC3)c(C)o2)cc1C`, for which the B-score result is “inactive”.

For the compound `C/C(=N/NC(=O)c1ccc(Br)o1)c1ccc(C)o1`, the B-score entry is “inactive”.

Consider `Cc1cc(C(=O)NCCc2ccc(Cl)cc2)n(-c2ccccc2)n1`, for which the B-score result was “inactive”.

For `O=c1c(-c2ccc3c(c2)OCCO3)c(C(F)(F)F)oc2cc(O)cc(O)c12`, the B-score entry was “inactive”.

For `O=C(C(c1ccccc1)c1ccccc1)N1CCN(CC(O)COc2ccccc2)CC1` (stereo not drawn), the B-score entry was “inactive”.

`CCn1ncc(Br)c1C(=O)Nc1cc(C)ccc1F`: the B-score is -9.47 (active).

For `Cc1cc(C)cc(OCC(=O)O/N=C(\N)Cc2ccc([N+](=O)[O-])cc2)c1`, the B-score result is “inactive”.

On to `Cc1ccccc1NC(=O)Nc1ccccc1N1CCCCC1`, for which the B-score entry is “inactive”.

As for `Fc1cccc2ncnc(OCc3ccccc3)c12`, the B-score result is “inactive”.

In the case of `O=C1c2ccccc2C2=Nc3ccccc3SC(c3ccccc3F)C12` (stereo not drawn), the B-score was -12.4 (active).

For the compound `Nc1nnc2c(C(F)(F)F)nc3ccccc3n12`, the B-score entry was “inactive”.

With `C=CCOc1cccc(C2C(C(=O)c3ccc(C)o3)=C(O)C(=O)N2c2nnc(C)s2)c1` (stereo not drawn), the B-score entry is “inactive”.

For the compound `COc1ccc2c(Cl)c(C(=O)NCc3ccco3)sc2c1`, the B-score entry is “inactive”.

Consider `CCc1cccc(NC(=O)C2CCCN(S(=O)(=O)c3ccc4[nH]c(=O)ccc4c3)C2)c1` (stereo not drawn), for which the B-score entry is “inactive”.

As for `CONc1nc2nonc2nc1NOC`, the B-score entry was “inactive”.

With `O=C(Nc1ccccc1)O/N=C1\CCCCC1c1ccc([N+](=O)[O-])cc1[N+](=O)[O-]` (stereo not drawn), the B-score is -9.88 (active).

With `COC(=O)c1cc2c(ccn2C)n1C`, the B-score entry is “inactive”.

Turning to `O=C(c1c(F)cccc1Cl)N1CCN(S(=O)(=O)c2ccc3c(c2)OCCCO3)CC1`, the B-score entry was “inactive”.

Regarding `c1n[nH]c(NCc2ccc3c(c2)OCO3)n1`, the B-score result was “inactive”.

On to `C=CCn1cc(Cl)cc(C(=O)Nc2ccccc2)c1=O`, for which the B-score result was “inactive”.

`COc1ccccc1NC(=O)CN(c1ccccc1OC)S(=O)(=O)c1ccccc1`: the B-score entry was “inactive”.

Turning to `CCCN1Cc2cccc(C(=O)Nc3ccc(S(=O)(=O)N4CCCCCC4)cc3)c2C1=O`, the B-score result was “inactive”.

Regarding `O=C(CC1NCCc2ccccc21)Nc1cccc(Cl)c1` (stereo not drawn), the B-score is -8.87 (active).

For `CN(C)S(=O)(=O)c1cccc(NC(=O)Cc2ccsc2)c1`, the B-score result was “inactive”.

Turning to `CCCCCCCCn1c2c(c(=N)c3c1CCC3)CCCC2`, the B-score is -9.82 (active).

Consider `CCCCC(NC(=O)c1cccc(Br)c1)C(=O)O` (stereo not drawn), for which the B-score result was “inactive”.

Turning to `CC1CCc2sc(C(=O)NCC(c3ccco3)N3CCCCC3)cc2C1` (stereo not drawn), the B-score entry is “inactive”.

`COc1ccccc1CN1CCN(C(c2ccccc2)c2ccccc2)CC1`: the B-score result was “inactive”.

Turning to `Cc1ccc(C(CNC(=O)Nc2ccccc2)N2CCN(C)CC2)cc1` (stereo not drawn), the B-score entry was “inactive”.

As to `Cc1cc(C)cc(NC(=S)NCCc2c[nH]c3ccccc23)c1`, the B-score entry was “inactive”.

`CC(=O)OCC(=O)C1(O)CCC2C3CC(C)C4=CC(=O)CCC4(C)C3C(O)CC21C` (stereo not drawn): the B-score entry is “inactive”.

Take `CCC(C)(C)n1nnnc1C(c1ccc(OC)c(OC)c1)N1CCN(C(=O)c2ccco2)CC1` (stereo not drawn): the B-score entry was “inactive”.

Turning to `COC(=O)c1nc(NC(=O)c2ccc(C(C)(C)C)cc2)n[nH]1`, the B-score result is “inactive”.

As for `O=S(=O)(c1cccs1)N1CCN(CCOc2ccccc2)CC1`, the B-score result was “inactive”.

For the compound `O=C(COc1ccc2c(C(F)(F)F)cc(=O)oc2c1)Nc1ccc2c(c1)OCCO2`, the B-score entry is “inactive”.

In the case of `O=C1c2ccccc2C(O)N1Cc1ccccc1Cl` (stereo not drawn), the B-score entry was “inactive”.

Regarding `Cc1nn(CC(=O)NCc2ccccn2)c(C)c1[N+](=O)[O-]`, the B-score entry is “inactive”.

Consider `COc1ccc(CC(=O)N[C@@H](CCSC)c2nc3ccccc3[nH]2)cc1`, for which the B-score entry was “inactive”.

`CCc1cc(-c2n[nH]c(=S)n2CC(C)C)cs1`: the B-score entry is “inactive”.

Turning to `c1ccc2c(NCC3CCCO3)nc(-c3ccncc3)nc2c1` (stereo not drawn), the B-score result is “inactive”.

For the compound `COC(=O)c1ccc2c(=O)n(CCN3CCOCC3)c(SCC(=O)Nc3cccc(OC)c3)nc2c1`, the B-score entry was “inactive”.

Consider `O=C(Nc1ccccc1C(=O)N1CCCCC1)c1ccco1`, for which the B-score entry is “inactive”.

`COc1cc(C(=S)NCc2ccccc2)cc(Br)c1O`: the B-score entry was “inactive”.

Turning to `CSc1nnc2c(n1)OC(c1ccsc1)N(C(C)=O)c1ccccc1-2` (stereo not drawn), the B-score is -9.55 (active).

For the compound `N#Cc1ccc(S(=O)(=O)NCC(=O)OCC(=O)NCCc2ccccc2)cc1`, the B-score was -11.3 (active).

For `COc1cccc(NC(=O)C(Sc2nc3ccccc3c(=O)n2CC(C)C)c2ccccc2)c1` (stereo not drawn), the B-score result is “inactive”.

In the case of `Cc1nc(=O)c(-c2ccccc2)c(C)n1-c1ccc(Br)cc1`, the B-score entry was “inactive”.

In the case of `COc1ccccc1N1CCN(C(=O)c2cc3c(-c4ccc(Cl)cc4)nn(C)c3s2)CC1`, the B-score was -10.1 (active).

Consider `Cc1cc(C)c(C)c(S(=O)(=O)N[C@@H](C)C(=O)OC(C)C(=O)NC(N)=O)c1C` (stereo partly drawn), for which the B-score entry is “inactive”.

In the case of `CCSc1nsc(NC(=O)Nc2cccc(C(C)=O)c2)n1`, the B-score entry was “inactive”.

For the compound `COc1cccc(CN(C)CC(=O)Nc2ccccc2C(=O)Nc2ccccc2)c1`, the B-score result was “inactive”.

Take `O=C(c1c(F)cccc1Cl)N1CCN(c2ccccn2)CC1`: the B-score entry was “inactive”.

As to `COc1ccc(Nc2ncnc3ccc(Br)cc23)c(OC)c1`, the B-score entry was “inactive”.

Regarding `Cc1cc(OCC(=O)Nc2c(C)n(C)n(-c3ccccc3)c2=O)ccc1[N+](=O)[O-]`, the B-score entry was “inactive”.

Regarding `O=S(=O)(c1cccc(-c2cn3ccccc3n2)c1)N1CCCC1`, the B-score result was “inactive”.

In the case of `CN(CC(=O)NCCc1ccc(S(N)(=O)=O)cc1)CC(=O)Nc1ccc(F)c(F)c1F`, the B-score result was “inactive”.

In the case of `CC1(C)Cc2ccccc2-c2nnc(-c3cccc(O)c3)n21`, the B-score entry was “inactive”.

Take `COc1ccc(Nc2ncnc3sc(-c4ccccc4)cc23)c(OC)c1`: the B-score was -12 (active).

On to `CC(C)N(C(=O)CN1CCN(S(=O)(=O)c2ccc(Br)s2)CC1)C(C)C`, for which the B-score entry is “inactive”.

`CCOc1c(Br)cc(/C=C2\C(=O)N(CCC#N)N=C2C)cc1OC`: the B-score entry is “inactive”.

As to `CCOC(=O)c1cc2cc(-c3c(C(=O)OCC)oc4cc(O)cc(O)c4c3=O)ccc2o1`, the B-score is -9.55 (active).

With `COc1cccc(CNc2nc(C(F)(F)F)nc3ccccc23)c1`, the B-score was -9.39 (active).

For `COc1cc(NC(=O)c2cccs2)ccc1NC(=O)c1ccccc1Cl`, the B-score result was “inactive”.

For the compound `COc1ccc(CNCCCn2cnc3c(OCc4ccccc4)ncnc32)cc1`, the B-score result was “inactive”.

With `CCCCc1nc2ccccc2c(NC(=O)CN2CCN(C)CC2)c1CCC`, the B-score result was “inactive”.

In the case of `CC(=O)Nc1ccccc1OC(C)C(=O)N1CCC(C)CC1` (stereo not drawn), the B-score entry was “inactive”.

For the compound `C=CCN(N=Nc1cccc([N+](=O)[O-])c1)c1cccc([N+](=O)[O-])c1`, the B-score was -9.23 (active).

For the compound `COC(=O)c1ccc(C)c(NC(=O)C2CC(=O)N(C3CCCC(C)C3C)C2)c1` (stereo not drawn), the B-score entry was “inactive”.

In the case of `COC(=O)CN1C(=O)[C@H]2[C@@H](/C=C/c3ccccc3)N3C(=O)CN(CC4CC4)C(=O)[C@@]3(Cc3ccccc3)[C@H]2C1=O`, the B-score result was “inactive”.

With `Cc1cc(C)cc(C(=O)NCCN2CCOCC2)c1`, the B-score result is “inactive”.

In the case of `Cc1nc(N2CCN(c3ccccn3)CC2)c2c(C)c(C(=O)Nc3ccc(F)cc3)sc2n1`, the B-score is -13 (active).

On to `CC1COc2ccccc2N1C(=O)c1cccnc1Cl` (stereo not drawn), for which the B-score result was “inactive”.

As to `COc1cc(C(=O)CCc2ccc3c(c2)OCO3)cc(OC)c1OC`, the B-score result is “inactive”.

`COc1ccc(C(c2nnnn2C2CCCCC2)N2CCN(c3ccccc3F)CC2)cc1` (stereo not drawn): the B-score result was “inactive”.

As to `COc1cccc(C(=O)Nc2cc3c(cc2Br)OCCCO3)c1`, the B-score result is “inactive”.

Consider `COc1ccccc1C(=O)Nc1ccccc1C(=O)Nc1ccccc1`, for which the B-score entry was “inactive”.

As to `Cc1ccc(NC(=O)COC(=O)C2CC2)cc1S(=O)(=O)N1CCOCC1`, the B-score result is “inactive”.

For the compound `Cc1nonc1C1CCCN1C(=O)c1cc(COc2cccc(C(F)(F)F)c2)on1` (stereo not drawn), the B-score is -9.02 (active).

`Cc1nc(NC(CC(C)C)C(=O)O)c2nc(C)oc2n1` (stereo not drawn): the B-score entry was “inactive”.

The values are drawn from PubChem BioAssay AID602410 (Johns Hopkins Ion Channel Center, 2012).
